Assay results reported in PubChem BioAssay.
Activity calls are given as the source filed them.

Columns and labels:
[1] = small molecules captured by biotinylated probe aFSTL3 – biochemical, small-molecule microarray, fluorescence 635/667, stem cell growth factor project, primary screen (AID 1064); conditions: higher = more signal;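 also: measures binding of the biotinylated anti-FSTL3 antibody to printed compounds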
[2] = binders from COS7 lysate, DM2A8 probe, primary screen, torsin A project, cell lysate, small-molecule microarray, fluorescence 635/667 (AID 1065); conditions: higher = more signal, COS7 lysate expressing mutant human TOR1A
[3] = small molecules captured by biotinylated probe aFGF2 – biochemical, small-molecule microarray, fluorescence 635/667, stem cell growth factor project, primary screen (AID 1067); conditions: higher = more signal;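 also: measures binding of biotinylated aFGF2 protein to printed compounds on slides; z-score merges feature fluorescence and signal-to-noise across triplicate slides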
[4] = small molecules captured by biotinylated probe aFGF10 – biochemical, small-molecule microarray, fluorescence 635/667, stem cell growth factor project, primary screen (AID 1071); conditions: higher = more signal;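 also: score merges 667 nm spot intensity and signal to noise from triplicate slides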
[5] = target: Neurogenic locus notch homolog protein 2 (Homo sapiens) (UniProt Q04721); assay: small molecules binding Notch2 protein – biochemical, small-molecule microarray, 635 nm fluorescence, stem cell growth factors, primary screen (AID 1073); conditions: higher = more signal
Chain of Neurogenic locus notch homolog protein 2 (Homo sapiens) (Q04721 whole entry, looked up, canonical isoform): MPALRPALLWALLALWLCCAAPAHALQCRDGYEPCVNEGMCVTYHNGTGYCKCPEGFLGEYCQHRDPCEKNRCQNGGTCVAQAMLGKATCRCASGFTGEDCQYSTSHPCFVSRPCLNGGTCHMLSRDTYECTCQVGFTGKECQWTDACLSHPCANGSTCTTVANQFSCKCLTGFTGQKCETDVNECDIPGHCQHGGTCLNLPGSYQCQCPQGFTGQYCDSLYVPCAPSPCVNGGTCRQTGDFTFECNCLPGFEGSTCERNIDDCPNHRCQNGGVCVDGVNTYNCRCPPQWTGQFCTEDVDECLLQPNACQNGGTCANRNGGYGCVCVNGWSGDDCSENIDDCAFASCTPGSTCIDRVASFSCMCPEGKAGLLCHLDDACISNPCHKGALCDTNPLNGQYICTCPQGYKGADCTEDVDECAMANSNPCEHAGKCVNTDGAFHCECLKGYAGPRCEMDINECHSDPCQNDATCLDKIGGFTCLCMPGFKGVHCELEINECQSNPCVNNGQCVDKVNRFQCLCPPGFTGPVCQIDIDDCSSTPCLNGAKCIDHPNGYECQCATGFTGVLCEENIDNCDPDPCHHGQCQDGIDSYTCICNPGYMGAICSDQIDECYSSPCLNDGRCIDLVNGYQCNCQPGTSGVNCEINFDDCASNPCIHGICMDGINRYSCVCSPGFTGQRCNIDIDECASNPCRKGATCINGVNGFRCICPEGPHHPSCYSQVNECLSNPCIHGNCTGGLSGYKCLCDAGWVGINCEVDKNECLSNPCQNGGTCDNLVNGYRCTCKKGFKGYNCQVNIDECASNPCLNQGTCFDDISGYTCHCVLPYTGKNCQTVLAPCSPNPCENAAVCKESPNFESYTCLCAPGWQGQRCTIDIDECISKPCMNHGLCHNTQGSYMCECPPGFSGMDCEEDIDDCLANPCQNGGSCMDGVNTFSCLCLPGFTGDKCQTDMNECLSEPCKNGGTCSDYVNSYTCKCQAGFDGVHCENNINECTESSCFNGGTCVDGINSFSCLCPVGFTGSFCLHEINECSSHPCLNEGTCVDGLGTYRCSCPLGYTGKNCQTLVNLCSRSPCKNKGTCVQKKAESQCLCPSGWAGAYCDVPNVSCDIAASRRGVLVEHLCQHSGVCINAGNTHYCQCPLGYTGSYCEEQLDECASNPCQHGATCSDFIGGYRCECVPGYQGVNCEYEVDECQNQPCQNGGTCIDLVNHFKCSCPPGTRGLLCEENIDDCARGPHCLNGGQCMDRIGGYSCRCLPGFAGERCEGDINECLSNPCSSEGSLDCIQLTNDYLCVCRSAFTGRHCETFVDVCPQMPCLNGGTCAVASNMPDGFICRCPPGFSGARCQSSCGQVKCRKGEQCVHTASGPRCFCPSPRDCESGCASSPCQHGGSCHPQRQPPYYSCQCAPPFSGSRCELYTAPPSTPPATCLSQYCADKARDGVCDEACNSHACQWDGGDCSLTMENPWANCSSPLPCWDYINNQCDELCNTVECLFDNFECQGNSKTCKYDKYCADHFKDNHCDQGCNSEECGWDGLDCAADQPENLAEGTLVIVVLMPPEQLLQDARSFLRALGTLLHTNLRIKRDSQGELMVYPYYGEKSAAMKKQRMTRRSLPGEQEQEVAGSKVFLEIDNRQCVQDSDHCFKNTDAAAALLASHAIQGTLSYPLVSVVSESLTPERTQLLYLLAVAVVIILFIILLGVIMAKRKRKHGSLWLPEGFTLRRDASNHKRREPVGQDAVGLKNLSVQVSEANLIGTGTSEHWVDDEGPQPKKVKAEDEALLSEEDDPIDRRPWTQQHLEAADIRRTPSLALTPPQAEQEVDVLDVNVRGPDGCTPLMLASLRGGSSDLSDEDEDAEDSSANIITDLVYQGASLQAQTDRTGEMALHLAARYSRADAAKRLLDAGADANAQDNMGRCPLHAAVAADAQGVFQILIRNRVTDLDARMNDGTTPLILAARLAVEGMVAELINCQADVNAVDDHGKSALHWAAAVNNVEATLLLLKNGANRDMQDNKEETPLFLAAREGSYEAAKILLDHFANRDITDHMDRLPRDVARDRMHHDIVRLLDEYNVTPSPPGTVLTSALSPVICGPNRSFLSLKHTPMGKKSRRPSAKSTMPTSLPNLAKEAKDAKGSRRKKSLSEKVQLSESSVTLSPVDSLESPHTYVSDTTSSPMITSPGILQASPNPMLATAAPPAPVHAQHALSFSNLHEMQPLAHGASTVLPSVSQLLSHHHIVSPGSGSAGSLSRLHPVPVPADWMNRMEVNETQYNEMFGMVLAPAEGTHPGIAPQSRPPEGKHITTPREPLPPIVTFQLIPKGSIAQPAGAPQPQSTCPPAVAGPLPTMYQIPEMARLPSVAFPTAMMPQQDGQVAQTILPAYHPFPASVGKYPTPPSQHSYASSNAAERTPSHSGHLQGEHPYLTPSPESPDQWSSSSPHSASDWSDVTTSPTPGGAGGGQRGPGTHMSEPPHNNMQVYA

[6] = target: Pro-neuregulin-1, membrane-bound isoform (Homo sapiens) (UniProt Q02297); assay: small molecules binding neuregulin-1 protein – biochemical, small-molecule microarray, fluorescence 635/667, psychiatric disease protein project, primary screen (AID 1075); conditions: NRG1 binding, 635 nm fluorescence, higher = more signal;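 also: score combines 667 nm spot fluorescence with signal to noise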
Chain of Pro-neuregulin-1, membrane-bound isoform (Homo sapiens) (Q02297 whole entry, looked up, the tested form may be a part, canonical isoform): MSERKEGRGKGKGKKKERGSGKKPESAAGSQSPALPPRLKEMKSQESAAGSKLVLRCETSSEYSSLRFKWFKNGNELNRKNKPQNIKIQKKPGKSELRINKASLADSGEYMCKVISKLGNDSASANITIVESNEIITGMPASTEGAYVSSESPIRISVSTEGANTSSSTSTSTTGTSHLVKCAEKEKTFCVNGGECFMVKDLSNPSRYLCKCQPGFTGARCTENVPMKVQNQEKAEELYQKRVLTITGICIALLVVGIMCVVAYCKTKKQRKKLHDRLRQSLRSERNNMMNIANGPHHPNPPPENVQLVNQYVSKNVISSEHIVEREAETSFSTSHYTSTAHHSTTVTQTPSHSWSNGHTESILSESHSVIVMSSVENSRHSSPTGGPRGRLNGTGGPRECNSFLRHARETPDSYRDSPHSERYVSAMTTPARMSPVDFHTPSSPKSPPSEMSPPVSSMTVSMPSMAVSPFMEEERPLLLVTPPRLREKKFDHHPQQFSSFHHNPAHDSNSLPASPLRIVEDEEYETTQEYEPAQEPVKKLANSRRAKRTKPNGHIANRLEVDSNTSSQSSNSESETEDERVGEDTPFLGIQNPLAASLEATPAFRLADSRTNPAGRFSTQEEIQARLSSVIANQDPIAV

[7] = tested on: Neuregulin-1 EGF-like domain; assay: small molecules binding NRG1 EGF domain – biochemical, small-molecule microarray, 635 nm fluorescence, primary screen (AID 1081); conditions: higher = more signal;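 also: binding of the protein to compounds printed on small-molecule microarray slides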
[8] = FRG1 expression reporter modulators in myotubes – cell-based, C2C12 myotubes, firefly/Renilla luciferase, luminescence, FRG1 inhibition for FSHD, primary screen (AID 1084); conditions: FRG1 promoter luciferase, higher = more signal, called active from +8 up or from −8 down
[9] = small molecules captured by biotinylated probe aFST – biochemical, small-molecule microarray, fluorescence 635/667, stem cell growth factor project, primary screen (AID 1086); conditions: higher = more signal;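 also: score merges 667 nm fluorescence with signal-to-noise of each printed compound spot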
[10] = binders of probe aHhip on microarray, primary screen, stem cell growth factor project, biochemical, small-molecule microarray, fluorescence 635/667 (AID 1087); conditions: higher = more signal;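 also: score merges spot fluorescence at 667nm with spot signal to noise ratio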

Row | SMILES | composite z-score [1] | composite z-score [2] | composite z-score [3] | composite z-score [4] | composite z-score [5] | composite z-score [6] | composite z-score [7] | z-score [8] | composite z-score [9] | composite z-score [10]
1 | CCOC(=O)[C@H](Cc1ccccc1)NC(=O)CCC1CC(OC(=O)NCc2cccc3ccccc23)CC2(CCCC(COC(=O)NCC(c3ccccc3)c3ccccc3)O2)O1 (stereo not given in full) | -0.222 | 0.578 | -0.0753 | 0.326 | 0.928 | 0.301 | 1.04 | 0.631 (inactive) | 0.329 | -0.169
2 | CCOC(=O)[C@H](CC(C)C)NC(=O)CCC1CC(OC(=O)NCc2ccc3c(c2)OCO3)CC2(CCCC(COC(=O)NCC(c3ccccc3)c3ccccc3)O2)O1 (stereo not given in full) | -0.354 | -0.168 | -0.0692 | 0.229 | 0.129 | 0.49 | 1.17 | 2.69 (inactive) | 0.344 | -0.0994
3 | COc1cccc([C@H]2Oc3ccc(OC)cc3C(=NOC[C@@H](O)[C@H]3O[C@@H]4OC(C)(C)O[C@@H]4[C@H]3O)[C@@H]2O)c1 | -0.117 | 0.146 | -0.0533 | 0.289 | 0.533 | -0.242 | 0.54 | 5.07 (inactive) | 0.149 | -0.194
4 | Cc1ccc(S(=O)(=O)OC[C@H]2CN3[C@H](c4ccc(Br)cc4)[C@@H](C)CC[C@H]3C(=O)O2)cc1 | -0.307 | 0.0709 | -0.106 | 0.255 | 0.0993 | 0.0865 | 1.01 | -0.636 (inactive) | -0.164 | -0.191
5 | CCOC(=O)[C@H](CC(C)C)NC(=O)CCC1CC(OC(=O)NCCc2ccc(F)cc2)CC2(CCCC(COC(=O)NCCC(C)C)O2)O1 (stereo not given in full) | -0.44 | 0.289 | -0.083 | 0.297 | -0.383 | 0.797 | 0.98 | 1.25 (inactive) | -0.128 | 0.0722
6 | CC(C)=CCCC(C)=CCON=C1C[C@@H](O)[C@@H](O)[C@@H]2[C@@H]3C(=O)N(C(C)(C)C)C(=O)[C@@H]3CC[C@H]12 | -0.28 | -0.0211 | 0.0122 | 0.406 | 0.591 | 0.0095 | 0.744 | 0.132 (inactive) | -0.0538 | -0.0994
7 | COc1ccc(C#C[C@@H]2C=C[C@H](OC(C)=O)[C@@H](COC(C)=O)O2)cc1 | -0.068 | 0.101 | -0.0769 | 0.288 | 0.395 | 0.198 | -0.0975 | 0.742 (inactive) | -0.0985 | -0.191
8 | O=C1[C@H]2[C@H]3[C@H](O)[C@H](O)CC(=NOC[C@@H](O)COCc4ccco4)[C@H]3CC[C@H]2C(=O)N1C[C@@H]1CCCO1 | -0.634 | 1.03 | -0.265 | 0.133 | 0.256 | -0.285 | 1.15 | 0.839 (inactive) | -0.181 | -0.337
9 | Cc1cc2c(c(=O)o1)[C@@H](O)[C@H]1O[C@H]1C2=O | -0.494 | 0.23 | -0.0103 | 0.336 | 0.378 | -0.167 | 0.239 | 0.446 (inactive) | 0.163 | 0.151
10 | O=C1[C@H]2[C@H]3[C@H](O)[C@H](O)CC(=NOCc4ccccc4)[C@H]3CC[C@H]2C(=O)N1Cc1ccc2c(c1)OCO2 | -0.537 | 0.239 | -0.172 | 0.315 | 0.306 | 0.273 | 0.278 | 0.0017 (inactive) | 0.0418 | -0.0003
11 | COC(=O)CC=C[C@@H](C)[C@@H](C=NO[C@@H](C)c1cn([C@H](CO)Cc2ccccc2)nn1)NS(=O)(=O)c1ccc(C)cc1 | -0.315 | 0.712 | -0.161 | 0.166 | 0.0829 | -0.0443 | 0.75 | -1.1 (inactive) | 0.279 | 0.251
12 | CON=Cc1ccc(C(=O)N2[C@H](c3ccc(C)cc3)[C@@H](C)CC[C@H]2C(=O)OC)cc1 | -0.13 | 0.486 | -0.134 | 0.363 | 0.489 | 0.424 | 0.843 | 0.0346 (inactive) | 0.267 | -0.236
13 | CCOC(=O)NN=C1C[C@@H](O)[C@@H](O)[C@@H]2[C@@H]3C(=O)N(Cc4ccc5c(c4)OCO5)C(=O)[C@@H]3CC[C@H]12 | -0.428 | 0.0687 | -0.113 | -0.388 | -0.434 | 0.279 | 0.678 | 0.855 (inactive) | 0.625 | -0.0645
14 | CO[C@H]1COC(=O)CC=C[C@H](C)COC(=O)[C@@H](C)NC(=O)CC=C[C@@H]1C | -0.512 | 1.94 | -0.0996 | 0.231 | -0.0457 | -0.79 | 0.219 | 0.464 (inactive) | -0.214 | 0.0794
15 | CCOC(=O)NN=C1C[C@@H](O)[C@@H](O)[C@@H]2[C@@H]3C(=O)N(c4cccc(Oc5ccccc5)c4)C(=O)[C@@H]3CC[C@@H]12 | -0.216 | 1.21 | -0.085 | 0.542 | -0.202 | 0.823 | 0.81 | -0.233 (inactive) | 0.0218 | -0.249
16 | CO[C@@H]1C=CCC(=O)N[C@@H](C)C(=O)OC[C@@H](OC)[C@H](C)CCCC(=O)OC[C@H]1C | -0.198 | 2.55 | -0.129 | 0.361 | 0.0208 | -0.677 | -0.951 | 0.313 (inactive) | -0.331 | 0.176
17 | CCC=CCCC(OC(=O)c1ccc(Br)cc1)C1=CCCCC1=O (stereo not given) | 0.122 | 0.333 | 0.543 | -0.0363 | -0.164 | 0.714 | 0.878 | 0.796 (inactive) | 0.336 | 0.0826
18 | CCOC(=O)[C@H](Cc1ccccc1)NC(=O)CCC1CC(OC(=O)NCc2ccc3c(c2)OCO3)CC2(CCCC(COC(=O)NCCC(C)C)O2)O1 (stereo not given in full) | -0.545 | 0.107 | -0.0193 | 0.755 | 0.523 | 1.41 | 1.06 | 0.548 (inactive) | 0.169 | 0.268
19 | CC(CCN1CCCCc2nc(C)c(C)cc21)=NOC[C@@H](C)[C@H](OCc1ccccc1)C(C)C | -0.443 | -0.548 | -0.29 | -0.776 | -1.38 | -0.559 | -0.545 | -0.688 (inactive) | -2.12 | -0.0423
20 | CCOC(=O)[C@H](CC(C)C)NC(=O)CCC1CC(OC(=O)NCCc2ccc(F)cc2)CC2(CCCC(COC(=O)NCCc3ccccc3OC)O2)O1 (stereo not given in full) | -0.329 | 0.0726 | -0.0806 | 0.363 | 0.41 | 1.08 | 0.577 | 0.617 (inactive) | 0.216 | -0.134
21 | CC(C)(C)N1C(=O)[C@H]2[C@H]3[C@H](O)C=CC(=O)[C@@H]3CC[C@H]2C1=O | -0.623 | 0.0741 | -0.132 | 0.412 | 0.437 | -0.261 | 0.368 | -0.757 (inactive) | 0.229 | 0.0251
22 | O=C1OCCC=C1C(O)CCc1ccccc1 (stereo not given) | -0.209 | 0.652 | -0.0885 | 0.37 | 0.327 | -0.192 | 0.375 | 0.667 (inactive) | 0.285 | -0.0645
23 | CO[C@H]1COC(=O)[C@H](C)NC(=O)[C@@H](C)COC(=O)[C@H]2CCCN2C(=O)CC=C[C@H]1C | -0.403 | 1.06 | -0.216 | 0.347 | 0.338 | -0.499 | 0.175 | -0.345 (inactive) | -0.0694 | -0.179
24 | CCOC(=O)NN=C1C[C@@H](O)[C@@H](O)[C@@H]2[C@@H]3C(=O)N(c4ccc(F)cc4F)C(=O)[C@@H]3CC[C@@H]12 | -0.333 | 0.415 | -0.0659 | 0.281 | 0.493 | 0.594 | -0.0454 | -0.248 (inactive) | 0.627 | 0.0139
25 | COC(=O)[C@@H]1CC[C@H](C)[C@@H](c2ccc(C)cc2)N1C(=O)c1ccc(C=NOCC[C@@H]2C=C[C@H](OC(C)=O)[C@@H](COC(C)=O)O2)cc1 | -0.381 | 0.333 | -0.11 | 0.332 | 0.7 | 0.102 | 0.61 | 0.579 (inactive) | 0.0627 | 0.0505
26 | COc1ccc(O[C@@H]2[C@H](O)CO[C@H]2C=Cc2ccccc2)cc1 | -0.323 | 0.26 | -0.113 | 0.649 | -0.625 | 0.0515 | -0.839 | -1.39 (inactive) | -0.367 | -0.0994
